The text below walks through data of article PMC4336329 (PLoS ONE, 2015).

The whole screen tested about 310,000 compounds, of which about 14,000 (4.5%) showed an effect of 50% or more. Effects have a minus sign here. Many of the other results were omitted from the sample, so strong results are more common in it than they were.
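Further: peak tail current of the secondary pulse compared with the same well before compound.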

This assay deals with human ether-à-go-go-related gene (hERG) potassium channel (human, UniProt Q12809). The experiment in a line: primary screen, population patch clamp on CHO cells stably expressing hERG; higher = less effect of the substance.
Chain of human ether-à-go-go-related gene (hERG) potassium channel (Q12809 whole entry, looked up): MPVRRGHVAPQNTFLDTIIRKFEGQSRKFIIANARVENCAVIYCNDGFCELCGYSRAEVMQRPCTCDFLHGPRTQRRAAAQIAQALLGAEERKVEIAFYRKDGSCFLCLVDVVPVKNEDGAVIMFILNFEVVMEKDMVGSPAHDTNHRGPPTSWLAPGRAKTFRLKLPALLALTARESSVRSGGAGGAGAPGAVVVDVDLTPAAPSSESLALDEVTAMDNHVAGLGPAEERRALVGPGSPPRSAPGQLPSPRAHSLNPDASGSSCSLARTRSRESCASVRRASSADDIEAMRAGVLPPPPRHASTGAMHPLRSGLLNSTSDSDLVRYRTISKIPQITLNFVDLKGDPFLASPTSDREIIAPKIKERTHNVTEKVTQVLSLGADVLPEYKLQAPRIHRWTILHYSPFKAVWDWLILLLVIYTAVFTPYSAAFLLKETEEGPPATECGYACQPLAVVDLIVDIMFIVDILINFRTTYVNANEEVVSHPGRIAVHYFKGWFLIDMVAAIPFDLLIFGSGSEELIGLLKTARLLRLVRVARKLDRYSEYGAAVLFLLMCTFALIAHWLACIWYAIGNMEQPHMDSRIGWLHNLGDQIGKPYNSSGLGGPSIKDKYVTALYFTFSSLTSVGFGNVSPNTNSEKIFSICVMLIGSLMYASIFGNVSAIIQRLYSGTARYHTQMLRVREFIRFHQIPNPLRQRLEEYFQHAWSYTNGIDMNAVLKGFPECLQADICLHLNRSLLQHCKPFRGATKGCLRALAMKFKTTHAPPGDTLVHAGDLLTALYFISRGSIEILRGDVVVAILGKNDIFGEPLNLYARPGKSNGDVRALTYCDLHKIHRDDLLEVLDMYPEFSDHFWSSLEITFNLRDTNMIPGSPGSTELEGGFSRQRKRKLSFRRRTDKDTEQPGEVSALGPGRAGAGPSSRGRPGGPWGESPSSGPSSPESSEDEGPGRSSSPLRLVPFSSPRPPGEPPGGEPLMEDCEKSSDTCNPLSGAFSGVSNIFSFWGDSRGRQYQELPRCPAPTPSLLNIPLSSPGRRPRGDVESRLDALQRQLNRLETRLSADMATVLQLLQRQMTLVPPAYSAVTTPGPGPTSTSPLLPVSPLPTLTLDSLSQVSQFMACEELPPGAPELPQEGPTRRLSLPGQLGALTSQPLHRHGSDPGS
Consider `Cc1ccc(C(=O)Nc2cnc3ccccn3c2=O)cc1`, for which the “hERG current change (%, negative = inhibition) at 10uM” value came out at -17.2%.

Consider `CCn1c(C)nnc1SCC(=O)Nc1ccc(Cl)cc1`, for which the “hERG current change (%, negative = inhibition) at 10uM” value is 10.3%.

As to `O=C1CCCC(O)=C1N=Nc1cccc(S(=O)(=O)N2CCOCC2)c1`, the “hERG current change (%, negative = inhibition) at 10uM” value is listed as -1.24%.

Regarding `O=C(CC1SC(=Nc2ccc3c(c2)OCCO3)NC1=O)Nc1ccc(F)cc1F` (centres unmarked), the “hERG current change (%, negative = inhibition) at 10uM” value stood at 8.62%.

Regarding `CCC(=O)Nc1cccc(C(=O)/C=C/c2ccc(F)cc2)c1`, the “hERG current change (%, negative = inhibition) at 10uM” value is -69.1%.

As to `Cn1cc(C(=O)N2CCN(c3cccc(Cl)c3)CC2)c(=O)c2cc(S(=O)(=O)N3CCOCC3)ccc21`, the “hERG current change (%, negative = inhibition) at 10uM” value was -17.6%.

Consider `C=CCOc1ccc(/C=C/C(=O)OCC(=O)NCCc2ccccc2)cc1`, for which the “hERG current change (%, negative = inhibition) at 10uM” value is on record as 8.61%.

As for `O=C(Nc1cccc(S(=O)(=O)N2CCOCC2)c1)c1ccc(N2CCCC2=O)cc1`, the “hERG current change (%, negative = inhibition) at 10uM” value worked out at 8.25%.

Consider `CC1(C)CC(=O)C(C=NCCN2CCN(C(=O)c3ccc(F)cc3)CC2)=C(O)C1`, for which the “hERG current change (%, negative = inhibition) at 10uM” value is -21.1%.

For the compound `CCCN(Cc1nnc(-c2ccccc2Cl)o1)C(=O)c1cc(S(=O)(=O)N2CCOCC2)ccc1F`, the “hERG current change (%, negative = inhibition) at 10uM” value is recorded as -47.7%.

Regarding `CCOc1cc2c(cc1OCC)C(C(=O)O)C(c1cc(OC)c(OC)c(OC)c1)N(C)C2=O` (centres unmarked), the “hERG current change (%, negative = inhibition) at 10uM” value was determined as 3.02%.

For the compound `COc1ccc(NP(=O)(Nc2ccc(OC)cc2)Oc2ccccc2)cc1`, the “hERG current change (%, negative = inhibition) at 10uM” value was found to be -13.9%.

With `Cc1ccc(-n2nc3c(c2NC(=O)c2ccc(OC(C)C)cc2)CS(=O)C3)cc1` (centres unmarked), the “hERG current change (%, negative = inhibition) at 10uM” value was -12.8%.

`CC(C)C[C@H](NC(=O)c1nc[nH]c1C(=O)NCc1ccc(CNC(=O)OC(C)(C)C)cc1)C(=O)OCc1ccccc1`: the “hERG current change (%, negative = inhibition) at 10uM” value was found to be 2.91%.

Consider `CC(C)Sc1nc2c(c(=O)[nH]c(=O)n2C)n1Cc1ccc(Cl)cc1`, for which the “hERG current change (%, negative = inhibition) at 10uM” value turned out to be -13.3%.

With `COc1ccc(C(CCN(Cc2ccc(OC)c(OC)c2)C(C)=O)C(C)C)cc1` (centres unmarked), the “hERG current change (%, negative = inhibition) at 10uM” value is reported as -52.3%.

`CCOC(=O)C1(CCOc2ccccc2)CCN(Cc2ccc(C(=O)OC)cc2)CC1`: the “hERG current change (%, negative = inhibition) at 10uM” value was -49.9%.

In the case of `O=C(NCc1ccccc1)c1c(O)c2ccccc2[nH]c1=O`, the “hERG current change (%, negative = inhibition) at 10uM” value amounted to 15.4%.

Regarding `CCCCNC(=S)NNC(=O)c1ccc2c(c1)OCO2`, the “hERG current change (%, negative = inhibition) at 10uM” value is listed as 5.46%.

`O=[N+]([O-])c1ccc(-n2ccnc2)cc1`: the “hERG current change (%, negative = inhibition) at 10uM” value is listed as 7.95%.

In the case of `CC(C)(C)NC(=O)c1ccc2c3c(cccc13)CC2`, the “hERG current change (%, negative = inhibition) at 10uM” value is recorded as -51.4%.

In the case of `COCCNC(=O)c1cccc(OC2CCN(Cc3ccc(C(C)C)cc3)CC2)c1`, the “hERG current change (%, negative = inhibition) at 10uM” value is reported as -70.7%.

In the case of `COc1ccccc1C(=O)Nc1ccnn1C1CCN(C/C=C/c2ccccc2)CC1`, the “hERG current change (%, negative = inhibition) at 10uM” value is reported as -78.9%.

Regarding `CCn1cc(C(=O)NCc2ccco2)c(=O)c2cc(S(=O)(=O)N3CCCC3)ccc21`, the “hERG current change (%, negative = inhibition) at 10uM” value is recorded as -4.37%.

Regarding `CN1CCN(CCC(=O)N/N=C/c2cc([N+](=O)[O-])ccc2OC(F)F)CC1`, the “hERG current change (%, negative = inhibition) at 10uM” value is 1.78%.

In the case of `Cl.O=C(NN1CCN(Cc2ccccc2Cl)CC1)c1ccc(Br)cc1`, the “hERG current change (%, negative = inhibition) at 10uM” value was determined as 18.3%.

`Cc1ccc(S(=O)(=O)N(C)c2ccc(C(=O)O)cc2)cc1`: the “hERG current change (%, negative = inhibition) at 10uM” value stood at -17.1%.

`COc1ccc(C(=O)C2CCN(C(=S)NCC3CCCO3)CC2)cc1` (centres unmarked): the “hERG current change (%, negative = inhibition) at 10uM” value is -7.23%.

For `CCN(CC)C(=O)Oc1ccc2c(=O)c(-c3ccc(OC)cc3)c(C)oc2c1`, the “hERG current change (%, negative = inhibition) at 10uM” value was found to be -35.8%.

Consider `O=C(Cn1cc(S(=O)(=O)N2CCN(c3ccccc3F)CC2)c2ccccc2c1=O)NCCCN1CCCCCC1`, for which the “hERG current change (%, negative = inhibition) at 10uM” value is reported as -61.1%.

Take `CCNc1nc(NCC)nc(N(C#N)CCOc2ccccc2)n1`: the “hERG current change (%, negative = inhibition) at 10uM” value is recorded as -55.1%.

As for `COCCNC(=O)c1cccc(OC2CCN(Cc3ccc(C(=O)OC)cc3)CC2)c1`, the “hERG current change (%, negative = inhibition) at 10uM” value is on record as -40.5%.

Regarding `CCN1CCc2c(sc(NC(=O)c3ccc4ccccc4c3)c2C(N)=O)C1.Cl`, the “hERG current change (%, negative = inhibition) at 10uM” value is reported as 7.59%.

On to `CCOc1ccc(S(=O)(=O)n2cc(-c3ccccc3)c(N)n2)cc1`, for which the “hERG current change (%, negative = inhibition) at 10uM” value worked out at 5.5%.

Take `N#CC(C#N)=C1C=CC=CN1/C(=C\c1ccccc1Cl)C(=O)c1ccccc1`: the “hERG current change (%, negative = inhibition) at 10uM” value amounted to 8.73%.

On to `O=C(O)c1ccccc1C(=O)c1ccc(-c2ccccc2)cc1`, for which the “hERG current change (%, negative = inhibition) at 10uM” value was 17.2%.

`COc1ccc(CCNCc2ccc(Br)cc2)cc1OC.O=C(O)C(=O)O`: the “hERG current change (%, negative = inhibition) at 10uM” value is on record as -62.9%.

On to `CSc1sc(C(=O)N(C)C)cc1S(=O)(=O)C(C)C`, for which the “hERG current change (%, negative = inhibition) at 10uM” value is given as 1.94%.

`OC(CNC1Cc2ccccc2C1)COc1ccc(Cl)cc1` (centres unmarked): the “hERG current change (%, negative = inhibition) at 10uM” value is reported as -68.8%.

For `CCc1ccc(-c2cc(C)no2)cc1S(=O)(=O)N1CCN(c2ccccc2)CC1`, the “hERG current change (%, negative = inhibition) at 10uM” value is recorded as 3.41%.

Take `CSc1ccc(/C=C(/NC(=O)c2ccccc2)C(=O)N2CCN(C)CC2)cc1`: the “hERG current change (%, negative = inhibition) at 10uM” value is listed as -75.9%.

For `COc1ccc(/C=N/n2c(C3CCCCC3)n[nH]c2=S)c(OC)c1`, the “hERG current change (%, negative = inhibition) at 10uM” value amounted to 23.6%.

Regarding `CC(=O)c1ccc(NC(=O)C2C3C=CC(C3=C(c3ccccc3)c3ccccc3)C2C(=O)O)cc1` (centres unmarked), the “hERG current change (%, negative = inhibition) at 10uM” value was 2.53%.

Consider `COc1ccc(CN(C)C(=O)c2ccc(NS(=O)(=O)c3ccc(F)cc3)cc2)c(OC)c1`, for which the “hERG current change (%, negative = inhibition) at 10uM” value was 3.52%.

As for `COc1nc(NCCO)nc(Nc2ccc([N+](=O)[O-])cc2)n1`, the “hERG current change (%, negative = inhibition) at 10uM” value was -40.2%.

For `CN(Cc1ccccc1)Cc1nc2c(c(=O)n(C)c(=O)n2C)n1Cc1ccc(Cl)cc1`, the “hERG current change (%, negative = inhibition) at 10uM” value came to -30.1%.

Regarding `C(=N\Nc1nc(N2CCOCC2)nc(N2CCOCC2)n1)/c1cccnc1`, the “hERG current change (%, negative = inhibition) at 10uM” value came to -12.1%.
